# D2 PAM-1 = positive allosteric modulators of human D2 dopamine receptor; AID 624464; 360,000 tested, 0.23% active; DiscoveRx D2 beta-arrestin cells, luminescence, 90 min; 100% = 57 uM dopamine signal; potentiation, % (test concentration not listed); P14416; in the data active = potentiation above about 50%; inconclusive = mostly about 30% to 49%
# Target sequence (P14416 whole entry, looked up): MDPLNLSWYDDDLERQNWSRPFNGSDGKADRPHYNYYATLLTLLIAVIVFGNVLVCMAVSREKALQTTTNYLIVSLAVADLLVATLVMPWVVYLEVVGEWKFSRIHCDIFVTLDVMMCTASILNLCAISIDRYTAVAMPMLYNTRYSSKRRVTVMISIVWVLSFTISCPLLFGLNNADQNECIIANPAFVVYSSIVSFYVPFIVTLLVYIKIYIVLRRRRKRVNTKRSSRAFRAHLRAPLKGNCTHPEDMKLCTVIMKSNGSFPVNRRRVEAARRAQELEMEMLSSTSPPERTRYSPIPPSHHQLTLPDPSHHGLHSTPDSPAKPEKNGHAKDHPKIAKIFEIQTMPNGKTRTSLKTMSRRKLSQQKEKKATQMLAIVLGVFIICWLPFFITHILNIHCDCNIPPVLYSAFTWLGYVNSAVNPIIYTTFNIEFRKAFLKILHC
#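 D2 cells co-treated with compound plus 50 nM dopamine (EC20) for 90 min at 37 deg C to detect potentiation. Beta-arrestin recruitment was read as enzyme-fragment luminescence after 1 h at ambient temperature. Full response was set by 57 uM dopamine.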
# D2 antag = D2 dopamine receptor (human) antagonism | HEK293 TREx D2 cells, calcium flux, dopamine EC80 | inhibition, % at 10 µM | P14416 | 340,000 tested, 2% active | AID 485344; in the data active = inhibition above about 30%; inactive = below that, where a call was filed
#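 Overnight-induced (tetracycline, 30 C) HEK293 T-REx cells carrying force-coupled D2 receive a no-wash calcium dye, then compound, then EC80 dopamine at 180 s; signals are read kinetically throughout.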
# D2 ag-1 = activates the human D2 dopamine receptor | 340,000 tested, 0.53% active | activation, % at 2 µM | P14416 | HEK293 T-REx D2 cells, calcium flux agonist mode;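 active = activation over 3 SD above normal in the single-dose calcium agonist read, cut at about 30% in these data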
#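 In this primary screen, compounds producing a positive calcium signal within 180 s of addition to tetracycline-induced, force-coupled HEK293 Trex D2 cells are flagged; cells are dye-loaded with a no-wash calcium kit beforehand.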
# D2 ag-2 = activates the human D2 dopamine receptor; P14416; DiscoveRx PathHunter D2 beta-arrestin, luminescence, 90 min; 100% = 57 uM dopamine signal; activation, % (concentration not given with the values); 360,000 tested, 0.084% active; AID 624465; in the data active = activation above about 40%; inconclusive = between about 15% and that limit
#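 Agonist mode: compounds alone added to overnight-plated D2 PathHunter cells for 90 min at 37 C, with 57 uM final dopamine (EC100) defining full response. Beta-arrestin recruitment detected by chemiluminescent reagent, read after 1 h at ambient temperature.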
# D2 PAM-2 = positively modulates the human D2 dopamine receptor allosterically; P14416; HEK293 T-REx D2, calcium flux, EC20 dopamine potentiation; potentiation, % at 10 µM; 340,000 tested, 0.34% active; AID 485347;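 active = potentiation over 3 SD above the plate norm, cut at about 30% in these data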
#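 Potentiation of an EC20 dopamine calcium response measured kinetically over 180 s, after a preceding 180 s compound-only read flagging agonists. Cells: inducible Hek293 Trex D2 line, 4000/well, cultured overnight at 30 C before dye loading.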
# Hits are given with their value; n = inactive; u = inconclusive; x = not tested or not shown. The list is not random: actives were taken first. Their share in the collection is about 2.4%.
SMILES,D2 PAM-1,D2 antag,D2 ag-1,D2 ag-2,D2 PAM-2
CCOc1ccc(Cc2onc3c2C(=O)CC(C)(C)C3)cc1OCC,n,n,n,n,38
Cc1cc(C)cc(C(=O)O/N=C(\N)c2ccc(Br)cc2)c1,64,35,n,u,n
COc1cc(/C=C/C(=O)OCC(=O)NC(=O)NC(C)C)ccc1OCC#N,n,46,n,n,n
COC(=O)Cc1ccc(NC(=S)N2CCN(c3ccc(OC)cc3)CC2)cc1,n,n,n,n,n
O=C(NCc1cccnc1)c1cc(C2CCCCN2C(=O)c2cccs2)on1 (stereo not drawn),n,x,x,n,x
CC(=O)Nc1ccc(NC(=O)CSc2nnc(NC(=O)C3CC(=O)N(c4ccc(F)cc4)C3)s2)cc1 (stereo not drawn),n,n,n,n,n
CC(C)COC(=O)n1c(SCC(N)=O)nc2ccccc21,n,n,n,n,n
O=C1CCCC/C1=C/Nc1cccc(C(F)(F)F)c1,n,34,n,n,n
COc1ccc(Cl)cc1NC(=O)c1ccc2c(c1)CCN2S(C)(=O)=O,x,x,n,x,n
CCOC(=O)C1CCCN(S(=O)(=O)c2cc(-c3cc(C)no3)ccc2C)C1 (stereo not drawn),x,x,n,x,n
CCCc1cc(=O)oc2cc(C)c3c(C(C)(C)C)coc3c12,x,x,n,x,n
CCCC(=O)N1CCc2cc(OC)c(OC)cc2C1COc1ccccc1OC (stereo not drawn),n,x,n,n,n
O=C(CCNS(=O)(=O)c1ccccc1)NCCCSc1ccccc1,n,n,n,n,n
CCN(C(=O)c1cc2c(=O)oc3ccc(C)cc3c2s1)c1ccccc1F,x,x,n,x,n
CS(=O)(=O)Nc1cccc2[nH]ncc12,n,n,n,n,n
Cc1cccc(C(=O)OCC(=O)N2CCCCCC2)c1,n,30.7,n,n,n
CCCCNC(=O)c1sc(=S)n2c1[nH]c(=O)c1ccccc12,n,32.7,n,n,n
COc1ccc(-c2c(C#Cc3ccsc3)c3cc(-c4ccc5c(c4)OCCO5)ccc3n2C)cc1,n,x,x,n,x
Cc1cc(OCC(=O)N(Cc2sccc2C)C2CCS(=O)(=O)C2)ccc1Cl (stereo not drawn),x,x,n,x,n
COCCNC(=O)CN1C(=O)COc2ccc(Cl)cc21,n,35,n,n,n
CC1CCC(NC(=O)CCS(=O)(=O)c2ccc3c(c2)NC(=O)CS3)CC1 (stereo not drawn),n,n,n,n,n
CCOc1ccc(C(=O)N2CCN(C(=O)c3ccco3)CC2)cc1OCC,n,n,n,n,n
O=C(CSc1nnc(-c2ccc(Br)o2)n1Cc1ccccc1)c1ccccc1F,n,n,n,n,71
CCOC(=O)c1nccnc1C(=O)Nc1ccc(C(F)(F)F)cc1,n,n,n,n,n
Cc1c(CC(=O)N[C@@H](C)C(=O)O)c(=O)oc2cc3c(cc12)CCC(C)(C)O3,n,36.3,n,n,n
SMILES,D2 PAM-1,D2 antag,D2 ag-1,D2 ag-2,D2 PAM-2
Cc1ccc(NC2=C/C(=N/S(=O)(=O)c3cccs3)c3ccccc3C2=O)cc1C,76,n,n,u,n
Cc1ccc(NC(=O)C(=O)NCC(c2cccnc2)N2CCN(Cc3ccccc3)CC2)cc1C (stereo not drawn),x,x,n,x,n
Cc1c(Br)c([N+](=O)[O-])nn1CC(=O)N1CCCc2ccccc21,n,n,n,n,34
CC[C@@H](C(=O)[C@@H](C)[C@@H](O)[C@H](C)CCc1ccc(C)c(O)c1C(=O)O)[C@H]1O[C@](CC)([C@H]2CC[C@](O)(CC)[C@H](C)O2)C[C@@H]1C,u,49,n,u,n
COc1ccc(C(CNC(=O)CSc2ccccc2F)N2CCOCC2)cc1 (stereo not drawn),n,n,n,n,n
COc1cccc(/C=C/C(=O)Nc2cccc(C(C)=O)c2)c1OC,n,n,n,n,n
COc1ccc(C(NC(=O)C2CCN(CCCOc3ccccc3)CC2)c2cccs2)cc1 (stereo not drawn),n,x,x,n,x
COc1ccccc1C1CCN(Cc2ccccc2)CC1,n,83,32,n,n
CC(NC(=O)COc1cccnc1[N+](=O)[O-])c1ccc(F)cc1 (stereo not drawn),n,n,n,n,34
O=C(Oc1ccc2ccccc2c1)c1ccco1,n,n,n,n,n
COc1ccc(OCCN2C(=O)NC(C)(c3ccc(C)cc3)C2=O)cc1 (stereo not drawn),n,n,n,n,66
COc1ccc(N2CCN(CCCn3c(=S)[nH]c4ncccc4c3=O)CC2)cc1,n,n,n,n,n
Cc1ccc(Sc2ccc(N3CCCC(C(=O)Nc4ccc(Br)cc4)C3)nn2)cc1 (stereo not drawn),x,x,n,x,n

# Bioassay records from PubChem.
